Hit rate of the full screen: of about 410,000 compounds, about 7,200 (1.8%) were called active. A call without a number means that no potency is given here. About 7% were inconclusive and are not listed. Calls follow the shape of the dose curve; as a rule, active = well fitted activation curve with a large enough effect; inconclusive = small, poorly fitted or top-dose-only effect, or another doubt; inactive = no such curve, though single readings can be large or run the other way. This excerpt belongs to a sample that is enriched for actives.
Assay: qHTS of TDP-43 Inhibitors; also: nearly all actives have a fitted effect of over 50% in size
Settings: TDP-43 expressing yeast growth rescue, BacTiter-Glo, 24 h; series mostly up to 46.1 µM
How it was run: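 Growth rescue of TDP-43-toxic yeast measured as ATP luminescence (BacTiter-Glo). Cells grown to mid-log in raffinose, induced in galactose at OD600=0.02, exposed to compound 24 hr at 30 deg C.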
Potency is read from the fitted curve at half-maximal effect.

| SMILES | Potency | growth rescue (activation) |
| --- | --- | --- |
| Cc1cc(C)cc(Nc2ncnc3onc(-c4ccc(F)cc4)c23)c1 | inactive | – |
| CCOc1ccccc1C(=O)NC1(C(F)(F)F)NC(=O)N(CCc2ccc(OC)c(OC)c2)C1=O (stereo not drawn) | inactive | – |
| CCNC(=O)c1cnn(-c2ccccc2)c1-c1ccccc1 | inactive | – |
| CC(C)CNC(=O)COC(=O)c1ccccc1OCC(=O)Nc1ccc(Br)cc1 | inactive | – |
| Cc1ccccc1OCc1nc2c3cnn(-c4ccccc4F)c3ncn2n1 | inactive | – |
| CC1CC(C)(C)NC(=S)N1CCC(=O)N1CCN(Cc2ccccc2)CC1 (stereo not drawn) | inactive | – |
| CC(NC(=S)Nc1ccccc1)C(c1cccs1)N1CCOCC1 (stereo not drawn) | inactive | – |
| CCCCNc1c(-c2ccc(OC)c(Sc3ccc(OC)cc3)c2)nc2ccc(Cl)cn12 | 17.8 µM (active) | – |
| Cc1cccc(-c2nc(SCc3ccc(Br)cc3)n3[nH]c(=O)cc3n2)c1 | inactive | – |
| CCCCCNC(=O)C(c1ccc(OC)cc1)n1c(=O)c(-c2ccccc2)nc2ccccc21 (stereo not drawn) | inactive | – |
| COCCCNC(=S)N1CCN(c2nc(-c3cccc(OC)c3)cs2)CC1 | 14.1 µM (active) | – |
| O=C(c1ccccc1)c1ccc(OC(=O)N2CCCC2)cc1 | 11.2 µM (active) | – |
| CCCCN(C)CCCNC(=O)CN1N=C(c2ccc(OC)cc2)CCC1=O | inactive | – |
| COc1ccccc1CNC(=O)CCCn1c(=O)c2ccccc2n(CC(=O)Nc2ccc(C)cc2Cl)c1=O | inactive | – |
| CCS(=O)(=O)N1CCC(n2c(C)nc3cccnc32)CC1 | inactive | – |
| Cn1nnnc1SCCNCc1ccc(Cl)c(Cl)c1 | inactive | – |
| COc1cc([N+](=O)[O-])ccc1NC(=O)COC(=O)CCOc1ccc(C)cc1 | 17.8 µM (active) | – |
| CC(C)CC(N=C1NC(C)(C)Cc2ccccc21)C(=O)O (stereo not drawn) | inactive | – |
| O=C(O)Cn1c(Cc2ccccc2)nc2ccccc21 | inactive | – |
| O=c1onc(-c2cccs2)n1Cc1ccccc1 | 12.6 µM (active) | – |
| CC(=O)Oc1ccc(N(C(C)=O)S(=O)(=O)c2ccc3ccccc3c2)cc1Br | 12.6 µM (active) | – |
| COc1cccc(-c2nnc3n(CCc4ccccc4)c(=O)c4ccccc4n23)c1O | inactive | – |
| COc1cccc(NC(=O)C(=O)NCC(c2ccc3c(c2)OCO3)N2CCN(C)CC2)c1 (stereo not drawn) | inactive | – |
| CCOC(=O)c1cnc(SCC(=O)Nc2cccc(OC)c2)nc1N | inactive | – |
| CC(C)NC(=O)c1ccc(Sc2ccccc2)c([N+](=O)[O-])c1 | inactive | – |

| SMILES | Potency | growth rescue (activation) |
| --- | --- | --- |
| Cc1cccc(CCNC(=O)c2ccc3c(c2)nc2n3CCC(C)C2)c1 (stereo not drawn) | inactive | – |
| COc1ccc(Cl)cc1NC(=O)c1cccc(N2C(=O)C3CC=CCC3C2=O)c1 (stereo not drawn) | 11.2 µM (active) | – |
| Cc1ccc(-c2cc(C(=O)Oc3ccccc3Cl)no2)cc1C | inactive | – |
| Cc1nnc(SCC(=O)NCCOc2ccc(Cl)cc2)n1-c1ccccc1 | inactive | – |
| CCOC(=O)c1ccc2c(c1)N(Cc1cccc(OC)c1)C(=O)c1ccccc1S2(=O)=O | inactive | – |
| CCOC(=O)N1CCc2c(sc3c2C(=O)NC(c2ccccc2F)N3)C1 (stereo not drawn) | inactive | – |
| CCOC(=O)c1scc(-c2ccc(C)cc2)c1S(=O)(=O)Nc1cc(C)ccc1C | inactive | – |
| CC(/C=C/c1ccco1)=N/NC(=O)C1COc2ccccc2O1 (stereo not drawn) | inactive | – |
| O=C(COc1ccc(Cl)cc1)NCCSc1ccccc1 | 17.8 µM (active) | – |
| COc1ccc(Br)cc1CNC(=O)c1cc(=O)[nH]c2ccc(S(=O)(=O)N3CCCC3)cc12 | inactive | – |
| COc1ccccc1-c1cc2nc(NCc3cccc(Cl)c3)ccn2n1 | 17.8 µM (active) | – |
| O=C(CCSc1ccccc1)NCCSc1ccccn1 | inactive | – |
| O=C(Nc1ccccc1Br)c1cc(CN2CCCC2)on1 | inactive | – |
| Cc1oc(C(N)=O)cc1COc1ccc(C(N)=O)cc1 | inactive | – |
| CCN(CC)C(=O)Oc1ccc(Br)cc1C(=O)Nc1ccc(F)c(Cl)c1 | inactive | – |
| O=C(c1ccc(C(F)(F)F)cc1)N1CCC(c2nc(-c3ccc(S(=O)(=O)N4CCCC4)cc3)no2)CC1 | inactive | – |
| CN(C)c1cccc(C(=O)Nc2nc3ccc(S(=O)(=O)NC(C)(C)C)cc3s2)c1 | – | 6.18% [at 9.22 µM] (inactive) |
| Clc1cccc(Cc2c(-c3cccc(Cl)c3)nc3ccc(Cl)cn23)c1 | 12.6 µM (active) | – |
| COc1ccccc1Nc1cc(C(=O)NCCCN(C)C2CCCCC2)c2ccccc2n1 | inactive | – |
| Cc1cccc(Cn2c(=O)n(CCC(=O)NCCc3ccc(Cl)cc3)c(=O)c3sccc32)c1 | inactive | – |
| Cc1ccsc1CN(C(=O)c1oc2ccc(Br)cc2c1C)C1CCS(=O)(=O)C1 (stereo not drawn) | inactive | – |
| COc1ccc2c(c1)CCc1c(C(=O)Nc3cc(C)ccc3O)noc1-2 | inactive | – |
| CN(c1ccccc1)S(=O)(=O)c1cc(C(=O)Nc2nc3ccccc3[nH]2)ccc1Cl | 15.8 µM (active) | – |
| O=C1OC(OC(=O)c2ccccc2Br)C(N2CCOCC2)=C1Cl (stereo not drawn) | inactive | – |
| CCN(CC)C(=O)CSc1nc2ccsc2c(=O)n1Cc1ccccc1Cl | inactive | – |

| SMILES | Potency | growth rescue (activation) |
| --- | --- | --- |
| O=C(CCNC(=O)c1ccc(Cl)cc1)NC1CCCc2ccccc21 (stereo not drawn) | inactive | – |
| CC(C)(C)c1ccc(S(=O)(=O)NC(=O)C2(C)CCN2C(=O)CC2CC2)cc1 (stereo not drawn) | inactive | – |
| COc1ccc(Cn2cc(CN3CCS(=O)(=O)N(Cc4ccc(-c5cccc(Cl)c5)cc4)C(C)C3=O)nn2)cc1 (stereo not drawn) | inactive | – |
| O=C(OCc1ccc(-c2ccccc2)cc1)c1cccc(O)c1 | inactive | – |
| Cc1cc(NC(=O)C2CCC(CNS(=O)(=O)c3ccc(Br)s3)CC2)ccc1Br (stereo not drawn) | inactive | – |
| COc1ccc(-c2csc(Nc3ccccn3)n2)cc1 | 3.55 µM (active) | – |
| CCOc1cccc(NC(=O)c2ccc(F)c(S(=O)(=O)N(CC)c3cccc(C)c3)c2)c1 | inactive | – |
| COC(=O)c1cc(NC(=O)c2sc3ccccc3c2Cl)cc(C(=O)OC)c1 | inactive | – |
| O=C(NCc1ccc(Cl)cc1)C1CCN(S(=O)(=O)c2cccs2)CC1 | inactive | – |
| COc1ccc(-c2onc(C)c2C)cc1S(=O)(=O)NCc1cccs1 | inactive | – |
| CCN(CC)c1ccc(NC(=O)CN2C(=O)c3cccnc3Oc3ccc(Cl)cc32)c(C)c1 | inactive | – |
| CC(=O)Nc1cccc(NC(=O)CSc2cn(CC(=O)N3CCCC3)c3ccccc23)c1 | inactive | – |
| COc1cc([N+](=O)[O-])ccc1NC(=S)N1CCN(c2ccccn2)CC1 | inactive | – |
| CC1=C[C@H]2Cc3cc(C)cc(C)c3S(=O)(=O)[C@@H]2C=C1 | 15.8 µM (active) | – |
| CCOCCc1nn2c(=O)cc(COC(=O)CNC(=O)c3ccc(C(C)(C)C)cc3)nc2s1 | inactive | – |
| COc1ccccc1-c1cc2nc(C)c(CCC(=O)O)c(C)n2n1 | inactive | – |
| Cc1nnc(NCc2ccccc2)c2c1nnn2Cc1ccc(F)cc1 | inactive | – |
| CN(C)c1ccnc2sc(C(=O)c3ccccc3)c(N)c12 | 6.31 µM (active) | – |
| CCOc1ccc(N(CC)C(=O)c2cc3c(=O)oc4ccccc4c3s2)cc1 | inactive | – |
| O=C1OCC2=C1C(c1ccc(Cl)cc1)c1cc3c(cc1O2)OCO3 (stereo not drawn) | inactive | – |
| O=C(Nc1cc(C(F)(F)F)ccc1Cl)c1ccc2c(c1)CCN2S(=O)(=O)c1ccccc1 | inactive | – |
| O=C(Cc1ccc(Cl)cc1)NCC(c1cccs1)S(=O)(=O)c1ccc(Cl)cc1 (stereo not drawn) | – | 0.548% [at 9.22 µM] (inactive) |
| Cc1ccc2nc3c(cc(C(=O)NC4CCCCC4)c(=N)n3C(C)C)c(=O)n2c1 | inactive | – |
| CCOC(=O)c1ccc(CSc2nnc3cc(C)c4ccccc4n23)cc1 | 22.4 µM (active) | – |
| CCOC(=O)c1ccc(N2C(=O)CC(N(C)Cc3ccccc3)C2=O)cc1 (stereo not drawn) | 2.82 µM (active) | – |

| SMILES | Potency | growth rescue (activation) |
| --- | --- | --- |
| O=C(Nc1ccc(F)cc1F)c1cnn(-c2ccc(F)cc2)c1-n1cccc1 | inactive | – |
| COc1ccccc1CCC(=O)NNC(=O)c1ccncc1 | inactive | – |
| Cc1ccccc1N1CC(C(=O)Nc2ccc3c(c2)OCO3)CC1=O (stereo not drawn) | inactive | – |
| CCOCc1nnc(NC(=O)CCC2CCCCC2)s1 | inactive | – |
| COc1ccc(N2CCN(S(=O)(=O)CCNC(=O)C34CC5CC(CC(C5)C3)C4)CC2)cc1 | 20 µM (active) | – |
| Cc1cccn2c(=O)c3cc(C(=O)NC(C)c4ccccc4)c(=N)n(CCCO)c3nc12 (stereo not drawn) | inactive | – |
| CCOC(=O)c1ccc(NC(=O)c2ncn(-c3ccccc3)n2)cc1 | inactive | – |
| CCOC(=O)c1ccc(NC(=O)CC2C(=O)N(c3cccc(OC)c3)C(=O)N2C2CCCCC2)cc1 (stereo not drawn) | inactive | – |
| CCOc1ccc(NC(=O)Cn2c(C)ccc(C#N)c2=O)cc1 | inactive | – |
| CCc1nn(CC(=O)Nc2cc(C)cc(C)c2)c(=O)c2cc3sccc3n12 | inactive | – |
| O=C1NC(c2cc3c(cc2Cl)OCO3)Oc2ccccc21 (stereo not drawn) | 22.4 µM (active) | – |
| CCOc1ccc(Nc2nc3c(S(=O)(=O)c4cccc(Cl)c4)nnn3c3ccsc23)cc1 | inactive | – |
| CCC(C)NC(=O)CN(C1CCCCC1)S(C)(=O)=O (stereo not drawn) | inactive | – |
| CSc1ccccc1-c1nnc(NC(=O)c2ccc3c(c2)OCCO3)o1 | inactive | – |
| COc1ccccc1NC(=O)CCC(=O)N1CC(C)Oc2ccc(C)cc21 (stereo not drawn) | inactive | – |
| O=C(COC(=O)c1cccc(Cl)c1)NC1CCCCCCC1 | 22.4 µM (active) | – |
| Cn1c(=O)c2c(n3c4ccccc4nc13)NC(=O)CC2c1cccc(Cl)c1 (stereo not drawn) | inactive | – |
| Clc1cccc(-n2ncc3c(NCCc4ccccc4)ncnc32)c1 | inactive | – |
| CCN(CCCNC(=O)CSc1cc(=O)n(C)c2cc(Cl)ccc12)c1cccc(C)c1 | inactive | – |
| O=C(Nc1cccc(-c2nc3ccccc3o2)c1)c1cccc(Br)c1 | inactive | – |
| CC1CCN(S(=O)(=O)c2ccc3c(ccn3CCC(=O)NCc3ccc(N(C)C)cc3)c2)CC1 | inactive | – |
| COc1ccccc1N1CCN(c2ncnc3onc(-c4ccc(F)cc4)c23)CC1 | 15.8 µM (active) | – |
| Cc1ccc(-n2cc3ccc([N+](=O)[O-])cc3n2)cc1 | 15.8 µM (active) | – |

Reference: PubChem BioAssay AID652104 (National Center for Advancing Translational Sciences (NCATS), 2013)
